Reference: paper PMC7862700, “An all-to-all approach to the identification of sequence-specific readers for epigenetic DNA modifications on cytosine”

Assays:
Test in all cases: DAPPL (digital affinity profiling via proximity ligation, sequencing); 10 mM Tris-HCl pH 7.5, 50 mM NaCl, 1 mM DTT, 4% glycerol, room temperature, 30 min; GST-TFs on glutathione beads, 16-mer random dsDNA library, 0.1% formaldehyde crosslink after washing; high values mean tight binding
Details in all cases: protein: recombinant; tags: N-terminal GST; dsDNA, one strand shown
FLI1 = molecular target: T1, FLI1 (Homo sapiens, UniProt Q01543 1-452)
T1 sequence: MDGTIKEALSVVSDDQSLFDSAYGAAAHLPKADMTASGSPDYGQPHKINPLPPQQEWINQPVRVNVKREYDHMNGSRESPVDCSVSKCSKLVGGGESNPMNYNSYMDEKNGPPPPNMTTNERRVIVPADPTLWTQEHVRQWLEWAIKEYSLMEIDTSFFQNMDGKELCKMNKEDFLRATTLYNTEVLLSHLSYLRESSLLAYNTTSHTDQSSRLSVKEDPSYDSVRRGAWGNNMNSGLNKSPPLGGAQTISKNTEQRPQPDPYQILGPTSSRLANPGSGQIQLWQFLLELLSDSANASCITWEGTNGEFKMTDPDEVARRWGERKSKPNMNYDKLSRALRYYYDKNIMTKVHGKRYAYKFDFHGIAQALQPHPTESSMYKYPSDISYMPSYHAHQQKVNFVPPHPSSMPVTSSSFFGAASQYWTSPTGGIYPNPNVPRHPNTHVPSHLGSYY
Summary of the method: (§1)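 Human transcription factors were made in yeast as GST fusions, captured on glutathione beads and barcoded with DNA. With a tag-only sample included, the pool was incubated with 200 nmole of a random double-stranded 16-mer DNA library in Tris/NaCl/DTT/glycerol buffer at room temperature for 30 min, then crosslinked with 0.1% formaldehyde after washing, ligated by proximity, amplified and sequenced. For binding signal, each hexamer's read frequency for a factor is divided by its frequency for the tag-only sample.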

ELK1 = molecular target: T2, ELK1 (Homo sapiens, UniProt P19419 1-428)
T2 sequence: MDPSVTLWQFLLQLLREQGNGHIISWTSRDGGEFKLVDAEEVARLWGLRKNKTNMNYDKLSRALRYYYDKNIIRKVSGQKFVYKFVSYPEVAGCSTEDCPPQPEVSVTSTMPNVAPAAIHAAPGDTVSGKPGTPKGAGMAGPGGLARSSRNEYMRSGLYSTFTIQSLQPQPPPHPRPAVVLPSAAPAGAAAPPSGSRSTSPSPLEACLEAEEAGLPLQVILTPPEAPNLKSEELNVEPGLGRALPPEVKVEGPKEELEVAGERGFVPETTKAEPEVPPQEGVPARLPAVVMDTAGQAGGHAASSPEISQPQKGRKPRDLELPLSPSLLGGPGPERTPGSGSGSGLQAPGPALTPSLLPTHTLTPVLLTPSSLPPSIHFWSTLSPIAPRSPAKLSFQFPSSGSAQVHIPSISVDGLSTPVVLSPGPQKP
Summary of the method: as §1

GABPA = molecular target: T3, GABPA (Homo sapiens, UniProt Q06546 1-454)
T3 sequence: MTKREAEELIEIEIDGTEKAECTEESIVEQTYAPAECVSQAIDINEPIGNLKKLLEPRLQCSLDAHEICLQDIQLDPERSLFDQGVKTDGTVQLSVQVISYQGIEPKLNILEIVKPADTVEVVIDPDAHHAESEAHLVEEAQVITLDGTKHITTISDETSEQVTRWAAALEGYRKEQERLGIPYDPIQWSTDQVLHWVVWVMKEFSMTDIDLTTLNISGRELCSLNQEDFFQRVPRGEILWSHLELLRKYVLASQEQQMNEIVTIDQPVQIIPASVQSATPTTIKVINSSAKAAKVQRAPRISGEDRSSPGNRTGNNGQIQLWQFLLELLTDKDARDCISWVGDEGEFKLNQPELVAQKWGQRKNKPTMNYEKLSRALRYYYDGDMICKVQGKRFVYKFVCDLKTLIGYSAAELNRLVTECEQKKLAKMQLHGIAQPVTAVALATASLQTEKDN
Summary of the method: as §1

SPIB = SPIB (Homo sapiens, UniProt Q01892 1-262)
Summary of the method: as §1

ELK3 = molecular target: T4, ELK3 (Homo sapiens, UniProt P41970 1-407)
T4 sequence: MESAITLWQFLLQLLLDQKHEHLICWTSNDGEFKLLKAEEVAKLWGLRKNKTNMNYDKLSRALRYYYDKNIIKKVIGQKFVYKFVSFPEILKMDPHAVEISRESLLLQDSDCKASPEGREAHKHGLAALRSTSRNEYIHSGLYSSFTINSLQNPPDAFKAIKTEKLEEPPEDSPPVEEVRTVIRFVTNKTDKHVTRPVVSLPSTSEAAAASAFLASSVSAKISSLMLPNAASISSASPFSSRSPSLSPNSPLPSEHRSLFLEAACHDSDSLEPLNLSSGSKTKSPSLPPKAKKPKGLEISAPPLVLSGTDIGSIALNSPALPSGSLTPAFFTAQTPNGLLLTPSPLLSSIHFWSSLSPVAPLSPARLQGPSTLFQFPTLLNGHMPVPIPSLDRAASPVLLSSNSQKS
Summary of the method: as §1

ELF4 = ELF4 (Homo sapiens, UniProt Q99607 1-663)
Summary of the method: as §1

ELK4 = molecular target: T5, ELK4 (Homo sapiens, UniProt P28324-2 1-405)
T5 sequence: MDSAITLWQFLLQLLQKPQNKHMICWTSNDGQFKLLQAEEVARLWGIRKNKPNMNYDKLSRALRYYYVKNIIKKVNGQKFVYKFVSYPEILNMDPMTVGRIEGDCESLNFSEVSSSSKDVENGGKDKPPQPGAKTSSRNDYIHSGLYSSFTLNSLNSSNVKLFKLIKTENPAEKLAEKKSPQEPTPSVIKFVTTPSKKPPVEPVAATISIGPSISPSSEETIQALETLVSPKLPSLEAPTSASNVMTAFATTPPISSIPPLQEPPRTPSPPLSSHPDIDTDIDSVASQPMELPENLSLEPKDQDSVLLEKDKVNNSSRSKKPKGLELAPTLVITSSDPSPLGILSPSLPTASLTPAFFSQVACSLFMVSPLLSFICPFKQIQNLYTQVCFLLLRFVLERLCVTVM
Summary of the method: as §1

ETV2 = molecular target: T6, ETV2 (Homo sapiens, UniProt O00321 1-342)
T6 sequence: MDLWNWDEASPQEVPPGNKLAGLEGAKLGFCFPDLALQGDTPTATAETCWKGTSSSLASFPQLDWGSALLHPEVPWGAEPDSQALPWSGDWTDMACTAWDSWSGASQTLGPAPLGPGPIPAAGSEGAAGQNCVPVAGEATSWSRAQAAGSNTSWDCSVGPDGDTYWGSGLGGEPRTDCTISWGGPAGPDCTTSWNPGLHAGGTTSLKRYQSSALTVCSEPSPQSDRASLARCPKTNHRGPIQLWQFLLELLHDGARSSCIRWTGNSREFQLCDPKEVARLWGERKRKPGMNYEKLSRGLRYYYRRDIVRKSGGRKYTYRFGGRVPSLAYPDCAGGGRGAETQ
Summary of the method: as §1

ELF3 = molecular target: T7, ELF3 (Homo sapiens, UniProt P78545 1-371)
T7 sequence: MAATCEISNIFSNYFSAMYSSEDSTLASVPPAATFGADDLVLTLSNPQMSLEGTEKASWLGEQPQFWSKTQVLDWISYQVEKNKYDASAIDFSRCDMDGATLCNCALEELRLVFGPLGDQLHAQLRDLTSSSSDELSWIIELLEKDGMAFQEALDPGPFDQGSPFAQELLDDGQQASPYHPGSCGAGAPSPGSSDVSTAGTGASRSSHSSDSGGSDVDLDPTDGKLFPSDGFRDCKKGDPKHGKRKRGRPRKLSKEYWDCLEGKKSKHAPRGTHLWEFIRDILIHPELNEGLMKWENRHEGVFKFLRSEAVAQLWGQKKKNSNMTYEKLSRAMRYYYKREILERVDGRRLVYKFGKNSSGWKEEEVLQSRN
Summary of the method: as §1

ETV1 = ETV1 (Homo sapiens, UniProt P50549 1-477)
Summary of the method: as §1

ETV3L = molecular target: T8, ETV3L (Homo sapiens, UniProt Q6ZN32 1-361)
T8 sequence: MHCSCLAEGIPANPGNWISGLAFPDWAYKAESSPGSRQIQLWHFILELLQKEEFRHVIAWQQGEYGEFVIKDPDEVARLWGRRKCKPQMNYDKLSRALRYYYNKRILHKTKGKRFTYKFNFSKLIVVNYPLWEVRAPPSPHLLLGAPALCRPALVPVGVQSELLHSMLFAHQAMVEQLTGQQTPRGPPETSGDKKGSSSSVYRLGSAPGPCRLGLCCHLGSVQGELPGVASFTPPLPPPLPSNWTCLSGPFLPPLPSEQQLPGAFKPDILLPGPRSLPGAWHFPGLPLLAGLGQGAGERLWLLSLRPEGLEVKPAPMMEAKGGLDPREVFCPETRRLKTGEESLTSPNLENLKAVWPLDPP
Summary of the method: as §1

ETS2 = molecular target: T9, ETS2 (Homo sapiens, UniProt P15036 1-469)
T9 sequence: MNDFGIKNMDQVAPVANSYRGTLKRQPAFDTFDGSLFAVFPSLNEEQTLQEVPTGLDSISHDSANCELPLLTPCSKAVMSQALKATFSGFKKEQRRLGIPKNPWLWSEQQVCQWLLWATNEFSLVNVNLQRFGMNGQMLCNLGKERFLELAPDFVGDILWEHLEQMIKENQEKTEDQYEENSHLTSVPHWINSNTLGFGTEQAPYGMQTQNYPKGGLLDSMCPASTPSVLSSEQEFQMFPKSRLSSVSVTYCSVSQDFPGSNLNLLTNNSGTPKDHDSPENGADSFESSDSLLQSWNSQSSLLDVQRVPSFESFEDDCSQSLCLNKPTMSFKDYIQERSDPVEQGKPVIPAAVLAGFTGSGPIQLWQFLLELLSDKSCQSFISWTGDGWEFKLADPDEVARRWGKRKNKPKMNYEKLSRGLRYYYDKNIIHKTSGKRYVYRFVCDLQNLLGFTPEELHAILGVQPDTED
Summary of the method: as §1

ETV6 = ETV6 (Homo sapiens, UniProt P41212 1-452)
Summary of the method: as §1

ETV6, sequence (P41212 whole entry): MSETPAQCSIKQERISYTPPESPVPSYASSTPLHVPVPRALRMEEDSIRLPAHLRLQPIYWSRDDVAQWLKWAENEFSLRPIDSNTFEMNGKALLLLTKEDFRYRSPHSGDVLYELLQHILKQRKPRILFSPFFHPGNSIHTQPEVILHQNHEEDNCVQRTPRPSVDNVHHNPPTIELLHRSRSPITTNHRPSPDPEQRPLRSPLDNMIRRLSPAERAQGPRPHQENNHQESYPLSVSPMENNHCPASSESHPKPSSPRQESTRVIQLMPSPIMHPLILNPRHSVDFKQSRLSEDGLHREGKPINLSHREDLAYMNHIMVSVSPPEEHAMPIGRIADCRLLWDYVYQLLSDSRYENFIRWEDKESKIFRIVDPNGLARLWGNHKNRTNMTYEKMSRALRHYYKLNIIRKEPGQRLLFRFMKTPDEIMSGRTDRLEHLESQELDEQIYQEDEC
ELF4, sequence (Q99607 whole entry): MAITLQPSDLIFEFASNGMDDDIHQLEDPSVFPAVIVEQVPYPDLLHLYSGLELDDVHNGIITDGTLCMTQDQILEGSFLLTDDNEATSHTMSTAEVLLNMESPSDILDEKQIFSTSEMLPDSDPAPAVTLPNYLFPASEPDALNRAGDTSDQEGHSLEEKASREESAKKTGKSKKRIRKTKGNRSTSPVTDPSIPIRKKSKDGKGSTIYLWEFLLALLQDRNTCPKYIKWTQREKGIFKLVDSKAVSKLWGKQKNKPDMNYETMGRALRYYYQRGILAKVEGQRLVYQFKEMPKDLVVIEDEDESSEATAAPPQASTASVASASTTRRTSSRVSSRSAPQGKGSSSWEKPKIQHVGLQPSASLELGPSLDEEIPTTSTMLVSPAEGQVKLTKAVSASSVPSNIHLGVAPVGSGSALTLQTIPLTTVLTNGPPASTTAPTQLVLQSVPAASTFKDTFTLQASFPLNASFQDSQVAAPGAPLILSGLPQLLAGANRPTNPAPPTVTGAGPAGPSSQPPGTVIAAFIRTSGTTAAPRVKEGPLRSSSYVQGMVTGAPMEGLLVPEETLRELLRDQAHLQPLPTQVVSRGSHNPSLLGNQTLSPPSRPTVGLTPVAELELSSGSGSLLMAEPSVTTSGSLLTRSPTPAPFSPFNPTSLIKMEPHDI
ETV1, sequence (P50549 whole entry): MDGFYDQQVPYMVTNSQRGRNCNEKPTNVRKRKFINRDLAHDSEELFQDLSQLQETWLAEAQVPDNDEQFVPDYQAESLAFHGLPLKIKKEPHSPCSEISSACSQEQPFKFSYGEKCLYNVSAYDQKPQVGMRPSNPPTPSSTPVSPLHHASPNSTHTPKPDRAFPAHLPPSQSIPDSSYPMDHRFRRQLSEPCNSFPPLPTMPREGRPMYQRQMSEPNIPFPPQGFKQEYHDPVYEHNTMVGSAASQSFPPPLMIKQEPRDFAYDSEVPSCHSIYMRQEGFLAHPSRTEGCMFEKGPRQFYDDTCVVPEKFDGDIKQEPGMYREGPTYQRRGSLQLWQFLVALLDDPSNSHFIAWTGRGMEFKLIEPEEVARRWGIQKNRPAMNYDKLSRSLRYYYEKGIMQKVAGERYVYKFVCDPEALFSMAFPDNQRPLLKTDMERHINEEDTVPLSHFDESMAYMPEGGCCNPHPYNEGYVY
SPIB, sequence (Q01892 whole entry): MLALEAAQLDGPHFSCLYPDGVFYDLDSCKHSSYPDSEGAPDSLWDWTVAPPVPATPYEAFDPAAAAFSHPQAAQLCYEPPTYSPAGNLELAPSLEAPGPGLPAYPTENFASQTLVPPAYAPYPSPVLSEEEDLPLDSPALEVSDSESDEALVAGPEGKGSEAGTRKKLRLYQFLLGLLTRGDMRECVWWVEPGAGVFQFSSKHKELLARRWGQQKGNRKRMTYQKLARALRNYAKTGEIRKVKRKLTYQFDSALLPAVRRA

Sequence: TCAGCC
- binding signal (FLI1): 1 fold enrichment (6-mer frequency, TF over GST control)
- binding signal (ELK1): 1.11 fold enrichment (6-mer frequency, TF over GST control)
- binding signal (GABPA): 1.06 fold enrichment (6-mer frequency, TF over GST control)
- binding signal (SPIB): 1.05 fold enrichment (6-mer frequency, TF over GST control)
- binding signal (ELK3): 1.13 fold enrichment (6-mer frequency, TF over GST control)
- binding signal (ELF4): 1.11 fold enrichment (6-mer frequency, TF over GST control)
- binding signal (ELK4): 1.02 fold enrichment (6-mer frequency, TF over GST control)
- binding signal (ETV2): 1.03 fold enrichment (6-mer frequency, TF over GST control)
- binding signal (ELF3): 1 fold enrichment (6-mer frequency, TF over GST control)
- binding signal (ETV1): 1.02 fold enrichment (6-mer frequency, TF over GST control)
- binding signal (ETV3L): 1.02 fold enrichment (6-mer frequency, TF over GST control)
- binding signal (ETS2): 1 fold enrichment (6-mer frequency, TF over GST control)
- binding signal (ETV6): 1.01 fold enrichment (6-mer frequency, TF over GST control)
